This is an account of results in the supplement of paper PMC12024529.

The experiment has as its system HEK293 WT BDD-FVIII-Gluc. Description: secreted FVIII-Gluc luciferase Z-score vs DMSO control; higher = more FVIII-Gluc secretion. The note with it: 5 µM. The method, then:
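Natural plant-compound library (480 compounds, ST catalogue IDs) screened on HEK293 cells stably expressing WT BDD-FVIII-Gaussia luciferase fusion at 5 µM. Secreted Gluc activity in the medium is given as a Z-score relative to DMSO controls.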
For `C=C(C)[C@@H]1[C@H]2OC(=O)[C@@H]1[C@]1(O)C[C@H]3O[C@]34C(=O)O[C@H]2[C@]14C`, the “secreted FVIII-Gluc luciferase Z-score” value was determined as 0.972.
`CCCCCC[C@H]1C(=O)O[C@H](C)[C@H](NC(=O)c2cccc(NC=O)c2O)C(=O)O[C@@H](C)[C@@H]1OC(=O)CC(C)C`: the “secreted FVIII-Gluc luciferase Z-score” value was -3.29.
Regarding `COc1ccc2c(c1OC)CN1CCc3cc4c(cc3C1C2)OCO4` (stereo not given), the “secreted FVIII-Gluc luciferase Z-score” value was 0.658.
The same measure for `C[C@]12CC[C@H](O)CC1=CC[C@@H]1[C@@H]2CC[C@]2(C)C(=O)CC[C@@H]12`: 1.29; for `C=C(C)[C@H]1Cc2c(ccc3c2O[C@@H]2COc4cc(OC)c(OC)cc4[C@@H]2C3=O)O1`: -5.82; for `CC12C(=O)OC(=O)C1(C)C1CCC2O1` (stereo not given): -4.31.
To `CN1C[C@H](CNC(=O)OCc2ccccc2)C[C@@H]2c3cccc4c3c(cn4C)C[C@H]21` belongs -0.629; to `O=c1cccc2n1CC1CC2CN2CCCC[C@H]12` (stereo not given in full), 0.225; to `CC1(C)S[C@@H]2[C@H](N)C(=O)N2[C@H]1C(=O)O`, -1.19.
To `CN[C@@H](Cc1c[nH]c2ccccc12)C(=O)O` belongs 0.0662; to `C[C@H]1C(=O)O[C@H]2CCN3CC=C(COC(=O)[C@](C)(O)[C@@]1(C)O)C23` (stereo not given in full), 0.0827.
With `COc1cc2c(cc1OC)-c1c(OC)c(OC)c(CO)c3c1C(C2)N(C)CC3` (stereo not given), the “secreted FVIII-Gluc luciferase Z-score” value is -0.0378.
The same measure for `c1cc2c(cc1C1OCC3C(c4ccc5c(c4)OCO5)OCC13)OCO2` (stereo not given): -0.0258.
With `COc1ccc(CC2NCC(O)C2OC(C)=O)cc1` (stereo not given), the “secreted FVIII-Gluc luciferase Z-score” value is -4.62.
In the case of `O=c1cccc2n1CC1CC2CN(CCO)C1` (stereo not given), the “secreted FVIII-Gluc luciferase Z-score” value was found to be 0.624.
Regarding `COc1ccc2c(c1OC)C(=O)O[C@@H]2[C@H]1c2cc3c(cc2CCN1C)OCO3`, the “secreted FVIII-Gluc luciferase Z-score” value is 1.04.
The same measure for `CCC1CN2CCC1CC2C(O)c1ccnc2ccccc12` (stereo not given): 0.33; for `COc1ccc(Cc2nccc3cc(OC)c(OC)cc23)cc1OC`: -0.721.
`c1cncc(C2CCCCN2)c1` (stereo not given): the “secreted FVIII-Gluc luciferase Z-score” value was -0.711.
The same measure for `CN1CC(C(=O)NC2(C)OC3(O)C4CCCN4C(=O)C(Cc4ccccc4)N3C2=O)C=C2c3cccc4[nH]cc(c34)CC21` (stereo not given): 0.871; for `O=C1CCCC2[C@@H]3CCCN4CCC[C@H](CN12)[C@H]34` (stereo not given in full): 0.572.
To `CC1=CC(=O)C2=C(C)C[C@H](O)[C@H]3[C@H](C)C(=O)O[C@@H]3C12` (stereo not given in full) belongs -0.726; to `CC1=CC(=O)c2c(O)cccc2C1=O`, -2.68; to `CN1C[C@@H](CO)C=C2c3cccc4[nH]cc(c34)CC21` (stereo not given in full), 0.731.
With `COc1cc2c(cc1O)C[C@H]1c3c(cc(OC)c(O)c3-2)CCN1C`, the “secreted FVIII-Gluc luciferase Z-score” value is 0.61.
Regarding `C[C@@H]1O[C@@H](O[C@H]2C[C@@H](O)[C@]3(CO)[C@H]4[C@H](O)C[C@]5(C)[C@@H](C6=CC(=O)OC6)CC[C@]5(O)[C@@H]4CC[C@]3(O)C2)[C@H](O)[C@H](O)[C@H]1O`, the “secreted FVIII-Gluc luciferase Z-score” value was -3.87.
To `CC[C@@H](CO)NC(=O)[C@@H]1C=C2c3cccc4[nH]cc(c34)C[C@H]2N(C)C1` belongs 0.791.
To `CC1CC[C@@]2(OC1)O[C@H]1[C@@H](O)[C@H]3[C@@H]4CC[C@H]5C[C@@H](O[C@@H]6O[C@H](CO)[C@H](O[C@@H]7O[C@H](CO)[C@@H](O)[C@H](O[C@@H]8OC[C@@H](O)[C@H](O)[C@H]8O)[C@H]7O[C@@H]7O[C@H](CO)[C@@H](O)[C@H](O[C@@H]8O[C@H](CO)[C@@H](O)[C@H](O)[C@H]8O)[C@H]7O)[C@H](O)[C@H]6O)[C@H](O)C[C@]5(C)[C@H]4CC[C@]3(C)[C@H]1[C@@H]2C` (stereo not given in full) belongs 0.427.
With `CN[C@H]1CCc2cc(OC)c(OC)c(OC)c2-c2ccc(OC)c(=O)cc21`, the “secreted FVIII-Gluc luciferase Z-score” value is -3.62.
With `O=C1C=C2C=C[C@@H]3C[C@@]2(O1)[C@H]1CCCCN31`, the “secreted FVIII-Gluc luciferase Z-score” value stood at 0.666.
The same measure for `COC1=CC2C3Cc4ccc(OC)c(O)c4C2(CCN3C)CC1=O` (stereo not given): -0.0187.
Consider `CN1CCc2cc3c(cc2[C@H]1[C@H]1OC(=O)c2c1ccc1c2OCO1)OCO3`, for which the “secreted FVIII-Gluc luciferase Z-score” value was 0.159.
Turning to `C/C=C1/C[C@@H](C)[C@](O)(CO)C(=O)OCC2=CCN3CC[C@@H](OC1=O)[C@@H]23`, the “secreted FVIII-Gluc luciferase Z-score” value was -1.37.
With `C[C@]12CC[C@H](O)C[C@@H]1CC[C@@H]1[C@@H]2CC[C@]2(C)C(=O)CC[C@@H]12`, the “secreted FVIII-Gluc luciferase Z-score” value turned out to be 0.049.
To `C[C@@H]1OC(=O)[C@H]2C[C@H]3CCCC[C@@H]3[C@@H](/C=C/[C@@H]3CCC[C@@H](C)N3C)[C@@H]12` belongs -0.126.
The same measure for `CNC(=O)Oc1ccc2c(c1)C1(C)CCN(C)C1N2C` (stereo not given): 0.602.
To `CCC1(O)C(=O)OCc2c1cc1n(c2=O)Cc2cc3ccccc3nc2-1` (stereo not given) belongs -3.23; to `COc1ccc2c(c1)[nH]c1c(C)nccc12`, -2.87.
Regarding `O=c1cccc2n1C[C@@H]1CNC[C@H]2C1`, the “secreted FVIII-Gluc luciferase Z-score” value amounted to 0.0778.
To `C[C@H]1CCC/C=C/C2C[C@H](O)C[C@H]2[C@H](O)/C=C/C(=O)O1` (stereo not given in full) belongs -4.99.
